Experimental data: PubChem BioAssay (NCATS)
“And” between values parts separate entries of the source, which are not always exact repeats. Equal values may be shown once. Results filed as inconclusive are left out. Some compounds were tested as several samples or in several runs, with calls that do not always agree. The source made the active and inactive calls. Unless noted, calls follow the shape of the dose curve; as a rule, active = well fitted curve in the direction sought with a large enough effect; inconclusive = small, poorly fitted or top-dose-only effect, or another doubt; inactive = no such curve, though single readings can be large; an effect the other way counts as inactive or inconclusive.

Experiments:
[1] = target: Cytochrome P450 2D6 (Homo sapiens) (UniProt P10635); test: Cytochrome P450 family 2 subfamily D member 6 (CYP2D6) small molecule antagonists: luciferase biochemical (cell-free) qHTS assay (AID 1645840; active = well fitted curve in the direction sought with a large enough effect in the repeat runs; an effect the other way counts as inactive or inconclusive; also: nearly all actives have a fitted effect of over 55% in size; also: potency is read from the fitted curve at half-maximal effect)
Sequence of Cytochrome P450 2D6 (Homo sapiens) (P10635 whole entry, looked up): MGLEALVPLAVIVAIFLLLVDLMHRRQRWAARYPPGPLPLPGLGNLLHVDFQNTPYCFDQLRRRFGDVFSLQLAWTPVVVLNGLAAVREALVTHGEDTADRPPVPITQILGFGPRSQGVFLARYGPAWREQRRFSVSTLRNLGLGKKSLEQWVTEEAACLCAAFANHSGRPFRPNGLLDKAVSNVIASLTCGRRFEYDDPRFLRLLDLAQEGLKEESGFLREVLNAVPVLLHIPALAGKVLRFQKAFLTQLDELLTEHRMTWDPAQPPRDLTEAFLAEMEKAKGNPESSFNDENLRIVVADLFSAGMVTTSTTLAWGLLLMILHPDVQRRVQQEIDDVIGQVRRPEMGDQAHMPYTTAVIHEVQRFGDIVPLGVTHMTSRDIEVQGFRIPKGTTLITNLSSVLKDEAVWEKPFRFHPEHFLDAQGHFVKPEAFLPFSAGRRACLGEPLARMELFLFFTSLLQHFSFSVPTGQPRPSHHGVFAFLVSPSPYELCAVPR
Method in brief: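 P450-Glo CYP2D6 system: proluciferin substrate converted by enzyme to luciferin, read by luminescence proportional to activity. Enzyme-substrate mix with compound 10 min at room temperature, then NADPH regeneration 1 h before detection reagent.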

[2] = Primary qHTS for inhibitors of nuclear receptor binding SET domain protein 2 (NSD2) in an isogenic RCH-ACV NSD2 p.E1099K mutant (9B) (AID 1645876); also: nearly all actives have a fitted effect of over 70% in size; also: potency is read from the fitted curve at half-maximal effect
[3] = Primary qHTS for inhibitors of nuclear receptor binding SET domain protein 2 (NSD2) in an RCH-ACV wild type WT cells (2C) (AID 1645877); also: nearly all actives have a fitted effect of over 70% in size; also: potency is read from the fitted curve at half-maximal effect
[4] = target: Catechol O-methyltransferase (Homo sapiens) (UniProt P21964); test: Confirmatory Screen for Target Class Profiling of Small Molecule Inhibitors of Methyltransferases (AID 1745852); settings: MTase-Glo luminescence, SAH detection, recombinant enzyme; measured here: COMT max response; stronger effect = lower value
Sequence of Catechol O-methyltransferase (Homo sapiens) (P21964 whole entry, looked up): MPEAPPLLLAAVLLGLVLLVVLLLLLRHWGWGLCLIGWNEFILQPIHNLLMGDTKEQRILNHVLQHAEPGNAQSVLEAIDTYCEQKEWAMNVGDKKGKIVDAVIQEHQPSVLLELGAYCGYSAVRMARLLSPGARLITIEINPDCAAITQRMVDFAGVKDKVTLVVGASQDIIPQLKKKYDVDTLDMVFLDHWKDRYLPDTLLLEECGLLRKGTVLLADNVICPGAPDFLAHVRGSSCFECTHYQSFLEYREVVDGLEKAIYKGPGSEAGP

[5] = target: Cytochrome P450 2C9 (Homo sapiens) (UniProt P11712); test: Cytochrome P450 family 2 subfamily C member 9 (CYP2C9) small molecule antagonists: luciferase biochemical (cell-free) qHTS assay (AID 1645842; active = well fitted curve in the direction sought with a large enough effect in the repeat runs; an effect the other way counts as inactive or inconclusive; also: potency is read from the fitted curve at half-maximal effect; nearly all actives have a fitted effect of over 55% in size)
Sequence of Cytochrome P450 2C9 (Homo sapiens) (P11712 whole entry, looked up): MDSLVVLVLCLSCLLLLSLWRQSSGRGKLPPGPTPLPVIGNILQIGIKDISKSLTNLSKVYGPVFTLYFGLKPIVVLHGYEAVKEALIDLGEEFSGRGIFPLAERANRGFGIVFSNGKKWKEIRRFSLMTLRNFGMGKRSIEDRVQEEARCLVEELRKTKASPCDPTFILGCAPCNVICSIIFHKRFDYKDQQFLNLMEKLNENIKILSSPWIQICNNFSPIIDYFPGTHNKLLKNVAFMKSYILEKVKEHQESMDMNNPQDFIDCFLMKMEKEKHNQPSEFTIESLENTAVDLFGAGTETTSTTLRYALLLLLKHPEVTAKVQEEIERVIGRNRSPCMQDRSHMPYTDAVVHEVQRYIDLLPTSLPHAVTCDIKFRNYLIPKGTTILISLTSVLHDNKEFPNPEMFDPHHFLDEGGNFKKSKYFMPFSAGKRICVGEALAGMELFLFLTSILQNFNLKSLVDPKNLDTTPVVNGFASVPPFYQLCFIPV
Method in brief: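 P450-Glo CYP2C9 system: proluciferin substrate with enzyme in mix containing 0.4% BSA, 10 min at room temperature, then NADPH regeneration solution added and incubated 1 h at 37C. Detection reagent stopped reaction; luminescence read after 20 min as RLU.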

[6] = target: Cytochrome P450 3A4 (Homo sapiens) (UniProt P08684); test: Cytochrome P450 family 3 subfamily A member 4 (CYP3A4) small molecule antagonists: luciferase qHTS assay (AID 1645841; active = well fitted curve in the direction sought with a large enough effect in the repeat runs; an effect the other way counts as inactive or inconclusive; also: nearly all actives have a fitted effect of over 45% in size; also: potency is read from the fitted curve at half-maximal effect)
Sequence of Cytochrome P450 3A4 (Homo sapiens) (P08684 whole entry, looked up): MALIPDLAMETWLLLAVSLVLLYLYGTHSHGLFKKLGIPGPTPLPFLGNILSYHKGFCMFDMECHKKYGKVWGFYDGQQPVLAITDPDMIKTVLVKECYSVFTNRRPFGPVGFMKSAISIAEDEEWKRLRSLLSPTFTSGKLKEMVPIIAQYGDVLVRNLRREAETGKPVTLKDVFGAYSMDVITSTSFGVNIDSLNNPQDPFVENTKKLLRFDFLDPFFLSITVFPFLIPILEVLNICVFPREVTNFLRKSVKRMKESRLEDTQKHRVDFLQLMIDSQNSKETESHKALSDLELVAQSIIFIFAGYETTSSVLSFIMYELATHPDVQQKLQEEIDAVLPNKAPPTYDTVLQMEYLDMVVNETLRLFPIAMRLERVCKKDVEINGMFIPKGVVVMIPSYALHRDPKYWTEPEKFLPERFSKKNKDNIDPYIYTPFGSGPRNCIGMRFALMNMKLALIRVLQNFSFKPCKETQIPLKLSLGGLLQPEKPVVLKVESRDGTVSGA
Method in brief: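 Luminescent CYP3A4 activity readout: compounds plus enzyme-substrate mix 10 min at room temperature, reaction started with NADPH regenerating system for 1 h, stopped with detection reagent, read after 20 min. Ketoconazole served as control.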

O=C(O)[C@H](Cc1ccc(Nc2nccc3ccncc23)cc1)NC1=C(Br)C(=O)C12CCCCC2
Potency [1]: inactive
Potency [2]: inactive
Potency [3]: inactive

CC(C)(C#N)c1ccc(N2C(=O)OCc3cnc4ccc(-c5cnc6ccccc6c5)cc4c32)cc1
Potency [1]: inactive
Potency [2]: 0.728 µM (active)
Potency [3]: 0.817 µM (active)

COc1ccccc1Oc1ccc(N(Cc2cccnc2)S(=O)(=O)CC(F)(F)F)cc1
Potency [1]: 13.5 µM (active)
Potency [2]: inactive
Potency [3]: inactive

Cc1[nH]c2ccccc2c1CCNC(=O)c1ccccc1F
Potency [1]: 21.3 µM (active)
Potency [2]: inactive
Potency [3]: inactive

CN(C)CC1CCOC1(c1ccccc1)c1ccccc1 (stereo not given)
Potency [1]: 2.24 µM (active)
Potency [2]: inactive
Potency [3]: inactive

Nc1nc2c(c(N3CCNCC3)n1)CCC1=C2[C@@H]2CCCC[C@@H]2O1
Potency [1]: 19 µM (active)
Potency [3]: 16.3 µM (active)

Cc1ncc(CCCN(C)C)cc1Nc1ncc2c(n1)-c1ccc(C(F)(F)F)cc1NC(=S)C2
Potency [1]: 13.5 µM (active)
Potency [2]: 0.0916 µM (active)
Potency [3]: 0.129 µM (active)
activity [4]: -3.05%

Cc1ccc(C(=O)N(CCCN)C(c2oc3cc(Cl)ccc3c(=O)c2Cc2ccccc2)C(C)C)cc1 (stereo not given)
Potency [1]: 10.7 µM (active)
Potency [2]: inactive
Potency [3]: inactive

CCc1cccc(CC)c1NC(=O)c1nn(C)c2c1CCc1cnc(Nc3ccc(C(=O)NC4CCN(C)CC4)cc3OC(F)(F)F)nc1-2
Potency [1]: 9.28 µM (active)
Potency [3]: 1.78 µM (active)

CC(C)(C)NC(=O)[C@@H](c1cccnc1)N(C(=O)c1ccco1)c1ccc(C(C)(C)C)cc1
Potency [5]: 5.35 µM (active)

N#Cc1ccc(-c2cnc3[nH]cc(NC(=O)c4cccnc4)c3c2)cc1
Potency [1]: inactive
Potency [2]: 7.28 µM (active)
Potency [3]: 5.15 µM (active)
activity [4]: 1.05%

C[C@H](Oc1ccc(S(C)(=O)=O)cc1C(=O)N1CCN(c2ncc(C(F)(F)F)cc2F)CC1)C(F)(F)F
Potency [5]: 6.74 µM (active)

CC(C)c1cc(CNc2nc(Nc3cc(C4CC4)[nH]n3)cc(N3CCN(C)CC3)n2)on1
Potency [1]: 2.68 µM (active)
Potency [2]: 64.9 nM (active) and 525 nM (active)
Potency [3]: 29 nM (active) and 66.1 nM (active)
activity [4]: -7.12%

Cc1cc(C)c(CNC(=O)c2cc(-c3ccc(CN4CCOCC4)cc3)cc3c2cnn3C2CCCC2)c(=O)[nH]1
Potency [1]: inactive
Potency [2]: inactive and 18.6 µM (active)
Potency [3]: inactive and 18.6 µM (active)

CC(C)(F)C[C@@H](N[C@@H](c1ccc(-c2ccc(S(C)(=O)=O)cc2)cc1)C(F)(F)F)C(=O)NC1(C#N)CC1
Potency [1]: 2.68 µM (active)
Potency [2]: inactive
Potency [3]: inactive

CC1(C)CCC(C)(C)c2cc(C3(c4ccc(C(=O)O)cc4)OCCO3)ccc21
Potency [1]: inactive
Potency [2]: inactive
Potency [3]: inactive

COc1cc2nc(N3CCC(N4CCCCC4)CC3)nc(NC3CCCCCC3)c2cc1OC
Potency [1]: 7.56 µM (active)
Potency [2]: 2.3 µM (active)
Potency [3]: 2.3 µM (active)
activity [4]: -39.3%

Nc1ccc(-c2cccc3c(=O)cc(N4CCOCC4)oc23)cc1
Potency [1]: inactive
Potency [2]: 1.63 µM (active)
Potency [3]: 1.83 µM (active)

COc1cc(N2CCOCC2)ccc1Nc1ncc(Cl)c(Nc2ccccc2NS(C)(=O)=O)n1
Potency [1]: 15.1 µM (active)
Potency [2]: 1.15 µM (active)
Potency [3]: 1.83 µM (active)

CCOC(=O)c1sc(NC(=O)[C@H](C(C)C)n2c(=O)[nH]c3ccccc3c2=O)nc1C
Potency [5]: 4.77 µM (active)

CN(C)c1nc(NC2CCC(NC(=O)c3ccc(F)c(F)c3)CC2)nc2ccccc12 (stereo not given)
Potency [1]: 5.35 µM (active)
Potency [2]: 6.49 µM (active)
activity [4]: -11.9%

CC(C)[C@@H]1C(=O)N(S(C)(=O)=O)[C@@H]2CCN(C(=O)/C=C/CN3CCCCC3)[C@H]21
Potency [1]: inactive
Potency [2]: inactive
Potency [3]: inactive

Cc1ccc(Cc2c(C)nc3nc(SCC(=O)NCCN4CCNCC4)nn3c2C)cc1
Potency [1]: inactive
Potency [2]: inactive
Potency [3]: inactive

C=CC(=O)Nc1cc(Nc2ncc(Cl)c(-c3c[nH]c4ccccc34)n2)c(OC)cc1N(C)CCN(C)C
Potency [5]: 9.52 µM (active)

Nc1nc(-n2cc(C(=O)O)c(=O)c3cc(F)c(N4CC(O)C4)c(Cl)c32)c(F)cc1F
Potency [1]: inactive
Potency [2]: inactive
Potency [3]: inactive
activity [4]: -21.4%

CCCCNc1ccc(-c2ccc(CN3CCOCC3)cn2)c(NC2CCC(O)CC2)c1 (stereo not given)
Potency [6]: inactive
Potency [3]: 0.796 µM (active)

Cc1ccc(NC(=O)c2ccc(CN3CC[C@H](N(C)C)C3)c(C(F)(F)F)c2)cc1Nc1nccc(-c2cncnc2)n1
Potency [6]: 1.69 µM (active)
Potency [2]: 8.11 µM (active)
Potency [3]: 7.23 µM (active)
